Bioassay records from PubChem.
The list is not random: actives were taken first. Their share in the collection is about 19%.
TDP1 cell noCPT – qHTS for Inhibitors of human tyrosyl-DNA phosphodiesterase 1 (TDP1): qHTS in cells in absence of CPT. DT40 Tdp1-/- hTDP1 cells, no CPT, ATP luminescence, 48 h. Potency, µM (top dose mostly 46.2 µM), hits mostly inhibitors. 420,000 tested, 15% active. AID 686978, 2013; further: nearly all actives have a fitted effect of over 55% in size
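A cellular qHTS used chicken DT40 cells lacking endogenous Tdp1 but carrying stably transfected human TDP1. Compounds were applied without camptothecin, and cell growth kinetics were judged by ATP-dependent luminescence after ≥48 hr.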
SW480 rerep – induces DNA re-replication in SW480 colon adenocarcinoma cells; SW480 DNA re-replication, Hoechst DNA content imaging, 48 h; Potency, µM (doses to about 46.1 µM), most hits filed as activators; 340,000 tested, 1.8% active; AID 624297; further: nearly all actives have a fitted effect of over 55% in size
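Image-based read-out: total Hoechst fluorescence of nuclei (405 nm excitation, 500-530 nm emission), with hits raising the fraction of high-intensity nuclei. SW480 colon cells incubated 48 hr with compounds at 37 C.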
DT40 TDP1 CPT – DT40-hTDP1 cell growth loss with CPT. 420,000 tested, 12% active. chicken DT40 Tdp1-/-;hTDP1 cells + 20 nM CPT, ATP luminescence, 48 h. Potency, µM (top dose mostly 46.2 µM), hits mostly inhibitors. AID 686979; further: nearly all actives have a fitted effect of over 55% in size
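Chicken DT40 Tdp1-/- cells stably complemented with human TDP1 were seeded at 400 cells/well in medium containing 20 nM camptothecin, exposed to pin-transferred compounds, and grown at 37 °C for at least 48 hr. Viability was read as ATP luminescence.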
MCF10A rereplic – inducers of DNA re-replication in MCF 10A breast cells; AID 624296; 350,000 tested, 2.9% active; Potency, µM (titrated, usually from 46.1 µM), actives largely listed as activators; MCF 10A DNA re-replication, Hoechst nuclear intensity, 48 h; further: nearly all actives have a fitted effect of over 50% in size
BCR signal inh – inhibitors of chronic active B-cell receptor signaling; Potency, µM (titrated, usually from 46.1 µM), usual class: inhibitors; ABC-DLBCL IkBa-CBG/CBR reporter, luminescence ratio, 4 h; 340,000 tested, 0.05% active; active means well fitted inhibition curve with a large enough effect in the signal ratio, with a control signal flat, not every such curve was filed as active; inconclusive means small, poorly fitted or top-dose-only effect, or effect the other way, or a change in a side signal; the % refers to the signal ratio
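TMD8 ABC-DLBCL cells carrying doxycycline-inducible green luciferase fused to IkappaBalpha plus unfused red luciferase were exposed to compounds (up to 46 uM) for 4 hrs at 37C. Activity came from the overlap-corrected green/red luminescence ratio.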
IL-1B inflam inh – inflammasome signaling inhibition, IL-1 beta readout. THP-1 LPS/ATP IL-1B secretion, AlphaLISA, 16 h; stronger effect = lower value. activity change, % at 57.5 µM. 360,000 tested, 4.7% active. AID 743279; in the data active means activity change below about -50%; inconclusive means mostly about -30% to -49%
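Secreted IL-1B measured by AlphaLISA bead assay after 16 h compound exposure of THP-1 cells; compounds (final up to 57.5 uM) added 1 h before LPS (250 ng/mL) and ATP (1.25 mM) stimulation; lower signal means less secretion.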
Hits are given with their value; [ ] = another dose, or the depositor's remark. Unless noted, the call rests on the fitted dose curve; in most records, active means well fitted curve in the direction sought with a large enough effect; inconclusive means small, poorly fitted or top-dose-only effect, or another doubt; inactive means no such curve, though single readings can be large; an effect the other way counts as inactive or inconclusive.

C=CCn1c(=O)c2c3c(sc2n2c(Nc4ccccc4)nnc12)CCCC3 was read as TDP1 cell noCPT 10µM, SW480 rerep inactive[9.22 µM], DT40 TDP1 CPT 8.9µM, MCF10A rereplic inactive, BCR signal inh inconclusive and IL-1B inflam inh inactive.
Screening COc1ccccc1CCC(=O)Nc1cc(S(=O)(=O)N2CCCCC2)ccc1N1CCN(C)CC1 returned TDP1 cell noCPT 21µM, SW480 rerep inactive, DT40 TDP1 CPT inconclusive, MCF10A rereplic inconclusive, BCR signal inh inactive and IL-1B inflam inh inconclusive.
Screening CC1([N+](=O)[O-])COC2(CCCCC2)OC1 returned TDP1 cell noCPT inconclusive, SW480 rerep inactive, DT40 TDP1 CPT inactive, MCF10A rereplic inactive and IL-1B inflam inh inactive.
Screening COc1ccc(OC)c(NS(=O)(=O)c2ccc3c(c2)n(C)c(=O)n3C)c1 returned TDP1 cell noCPT inconclusive, SW480 rerep inactive[9.22 µM], DT40 TDP1 CPT inactive, MCF10A rereplic inactive, BCR signal inh inconclusive and IL-1B inflam inh inactive.
`Fc1ccc(/C=C/c2ccc3ccccc3n2)cc1` gave TDP1 cell noCPT 2.8µM and DT40 TDP1 CPT 2.8µM.
For Cc1ccc(C)c(NC(=O)Cn2c(-c3nonc3N)nc3ccccc32)c1 the results were TDP1 cell noCPT inactive and DT40 TDP1 CPT inactive.
CCc1nc(SCC(=O)c2ccc3c(c2)OCCO3)c2ccccc2n1 was read as TDP1 cell noCPT inconclusive, SW480 rerep inconclusive, DT40 TDP1 CPT inconclusive, MCF10A rereplic inconclusive, BCR signal inh inactive and IL-1B inflam inh -63.
For O=C(Nc1ccc2oc(-c3cccc(Cl)c3Cl)nc2c1)c1cccc(Br)c1 the results were TDP1 cell noCPT inconclusive and DT40 TDP1 CPT 13µM.
O=S(=O)(O)O was read as TDP1 cell noCPT inactive, SW480 rerep inactive, DT40 TDP1 CPT inactive and MCF10A rereplic inactive.
CCOc1ccc(N2C(=O)C3C(c4ccccc4)=NN(c4ccccc4)C3C2=O)cc1 (centres undefined) was read as TDP1 cell noCPT inactive, SW480 rerep inactive, DT40 TDP1 CPT inactive, MCF10A rereplic inactive, BCR signal inh inactive and IL-1B inflam inh inactive.
`Cc1cc(C)cc(NC(=O)N2CCN(C)c3ncccc32)c1` gave TDP1 cell noCPT inactive and DT40 TDP1 CPT inactive.
For COc1cc(/C=C2\SC(=S)N(CCC(=O)Nc3ccccc3)C2=O)cc(OC)c1OC the results were TDP1 cell noCPT inconclusive, SW480 rerep inactive, DT40 TDP1 CPT inconclusive, MCF10A rereplic 18µM, BCR signal inh inactive and IL-1B inflam inh inactive.
Cc1ccc2cc(COC(=O)c3cccc([N+](=O)[O-])c3)c(=O)[nH]c2c1 was read as TDP1 cell noCPT inactive, SW480 rerep inactive, DT40 TDP1 CPT inactive, MCF10A rereplic inactive, BCR signal inh inactive and IL-1B inflam inh inactive.
`O=C(NCCCn1ccnc1)c1cc(-c2cccs2)on1` gave TDP1 cell noCPT 4.6µM, SW480 rerep inactive, DT40 TDP1 CPT 4.6µM, MCF10A rereplic inactive, BCR signal inh inactive and IL-1B inflam inh inactive.
For CCOC(=O)c1ccc(OCCN2C[C@H](O)[C@@H](O)[C@H](O)[C@H]2CO)cc1 the results were TDP1 cell noCPT inconclusive and DT40 TDP1 CPT inactive.
`COc1ccc(-c2noc(CCC(=O)NCc3ccc(C)cc3)n2)cc1` gave TDP1 cell noCPT inactive and DT40 TDP1 CPT inactive.
CN(C)c1ncc2nc(-c3ccc(F)cc3)c(=O)n(C3CC3)c2n1 was read as TDP1 cell noCPT inactive and DT40 TDP1 CPT inactive.
